27 molecules from PubChem BioAssay (NCATS) can be followed below.

SMILES strings stand for the structures. Active and inactive are the calls of the source. A call without a number means that no potency is given here. Calls come from the whole dose curve; as a rule, active = well fitted curve in the direction sought with a large enough effect; inconclusive = small, poorly fitted or top-dose-only effect, or another doubt; inactive = no such curve, though single readings can be large or run the other way.
Potency is the fitted concentration of half-maximal effect.

A short description of this assay: Cellular Toxicity (caspase-3) HUV-EC-C (AID 656). To be noted: HUV-EC-C cells, caspase-3 activation (apoptosis); series mostly up to 92.2 µM. The text has this: NIH Chemical Genomics Center [NCGC]
NIH Molecular Libraries Screening Centers Network [MLSCN]
National Institutes of Environmental Health Sciences [NIEHS]
National Toxicology Program [NTP]
We have developed a 1536-well cell-based assay for quantitative high throughput screening (qHTS) against a number of cell lines to determine in vitro caspase 3/7 of small molecules. This particular assay uses the HUV-EC-C cell line which is derived from normal human vascular endothelial cells.
NCGC Assay Protocol Summary:
The Caspase-Glo 3/7 assay (Promega) is a homogeneous method to measure caspase-3 and caspase-7 activities in cultured cells. The quantitation of caspase 3/7 activity is based on the cleavage of a peptide-aminoluciferin substrate. After caspase cleaves the substrate the free aminoluciferin is liberated and serves as the substrate of luciferase, which generates the light. The luminescent signal is proportional to amount of caspase 3/7 activity present.
Using the Caspase-Glo 3/7 assay, the amount of caspase 3/7 activity was measured in the HUV-EC-C cell line with complete culture medium following compound treatment for 16 hours. The assay was performed in opaque white 1536-well plates. In the screen, tamoxifen and doxorubicin were used as positive controls. Library compounds were measured for their ability to cause the activation of caspase 3/7 in the cell line, as reflected by an increase in luminescence signal, in a concentration-dependent manner. Data were normalized to the controls for basal activity (DMSO only) and 100% stimulation (100 uM tamoxifen). AC50 values were determined from concentration-response data modeled with the standard Hill equation.
qHTS protocol for caspase 3/7 assay in HUV-EC-C cell line
[Step] [Parameter] [Value] [Description]
1. Reagent; 5 uL; 1000 HUV-EC-C cells/well
2. Time; 5 hr; 37 °C incubation
4. Controls; 23 nL; Tamoxifen 0.23 uM to 100 uM & doxorubicin 7.0 pM to 100 uM
5. Time; 16 hr; 37 °C incubation
6. Reagent; 5 uL; Caspase-Glo 3/7 reagent
7. Time; 20 min; Room Temperature
8. Detection; Luminescence; Viewlux plate reader
Keywords: caspase 3/7, apoptosis, HUV-EC-C cell line, luminescence, NTPHTS, NTPHTS_NCGC, NIEHS, EPA, DSSTox, MLSMR, MLSCN, NIH Roadmap, qHTS, NCGC
For `C=C(C)c1ccccc1`, the Potency result is “inactive”. For the molecule `CN(C)c1ccc(C2(c3ccc(N(C)C)cc3)OC(=O)c3cc(N(C)C)ccc32)cc1`, the Potency entry was “inactive”. As for `Cc1ccc(S(=O)(=O)Oc2ccc(N=Nc3ccc(-c4ccc(N=Nc5c(O)ccc6cc(S(=O)(=O)O)cc(S(=O)(=O)O)c56)c(C)c4)cc3C)cc2)cc1`, the Potency entry is “inactive”. Under `Cc1cc(O)c(C(C)(C)C)cc1Sc1cc(C(C)(C)C)c(O)cc1C` stands 50.1 µM (active); under `C/C=C1\C(=O)C[C@H]2[C@@H]3CCC4=CC(=O)CC[C@]4(C)[C@H]3CC[C@]12C`, “inactive”. Turning to `O=[N+]([O-])c1cc([N+](=O)[O-])c2ccc(S(=O)(=O)O)cc2c1O`, the Potency result was “inactive”. The value for `CCC(C)Nc1ccc(NC(C)CC)cc1` (configuration not stated) was “inactive”. Under `Nc1ccc2cc3ccccc3cc2c1` stands “inactive”; under `ClC1=C(Cl)C(Cl)(Cl)C(Cl)=C1Cl`, “inactive”. Regarding `C=CC(=O)OCCOCCOC(=O)C=C`, the Potency entry is “inactive”.

Regarding `Cc1cc(Nc2ccc(O)cc2)ccc1N`, the Potency entry was “inactive”. For `Oc1ccc2cc(SSc3ccc4cc(O)ccc4c3)ccc2c1`, the Potency result is “inactive”. Regarding `O=Cc1ccc(Cl)c(Cl)c1`, the Potency result was “inactive”. For the molecule `C=CC(=O)OCC(CO)(COC(=O)C=C)COC(=O)C=C`, the Potency result is “inactive”. Under `O=C=Nc1ccc(Cc2ccc(N=C=O)cc2)cc1` stands “inactive”. Under `c1ccc2c(c1)ccc1cc3c(ccc4ccccc43)cc12` stands “inactive”; under `O=C1OC(O)C(C(Cl)Cl)=C1Cl` (configuration not stated), “inactive”; under `CN1[C@H]2CC(OC(=O)[C@H](CO)c3ccccc3)C[C@H]1[C@H]1O[C@H]12` (some centres not stated), “inactive”. The value for `CC(=O)Nc1ccc(C(=O)CCl)cc1` was “inactive”. As to `CO[C@H]1/C=C/O[C@@]2(C)Oc3c(C)c(O)c4c(O)c(c5c(c4c3C2=O)NC2(CCN(CC(C)C)CC2)N=5)=NC(=O)/C(C)=C\C=C\[C@H](C)[C@H](O)[C@@H](C)[C@@H](O)[C@@H](C)[C@H](OC(C)=O)[C@@H]1C`, the Potency result was “inactive”. Consider `Cc1cccc(O)c1C`, for which the Potency entry was “inactive”. Under `O=C(/C=C/c1ccc(O)c(O)c1)OC1C[C@](O)(C(=O)O)C[C@@H](O)[C@H]1O` (some centres not stated) stands “inactive”; under `CNc1ccc(O)cc1`, “inactive”; under `O=C1OC2(c3cc(Br)c(O)c(Br)c3Oc3c2cc(Br)c(O)c3Br)c2c(Cl)c(Cl)c(Cl)c(Cl)c21`, “inactive”. Under `CCCCCC/C(C=O)=C\c1ccccc1` stands “inactive”; under `c1ccc2c(c1)-c1cccc3c1c-2cc1ccccc13`, “inactive”.

Regarding `O=C(OCC(COC(=O)c1ccccc1)(COC(=O)c1ccccc1)COC(=O)c1ccccc1)c1ccccc1`, the Potency result is “inactive”.
